Results filed as inconclusive are left out. A call without a number means that no potency is given here. Calls of active or inactive are those of the source. Calls come from the whole dose curve.
What was measured:
[1] = target: Acetylcholinesterase (Homo sapiens) (UniProt P22303); assay: Acetylcholinesterase (AChE) small molecule antagonists: enzyme-based qHTS assay (AID 1347397); conditions: Potency: AChE enzyme activity inhibition; outcome: AChE enzyme activity inhibition; series mostly up to 115 µM; note: nearly all actives have a fitted effect of over 55% in size; note: potency is the fitted concentration of half-maximal effect
Chain of Acetylcholinesterase (Homo sapiens) (P22303 whole entry, looked up): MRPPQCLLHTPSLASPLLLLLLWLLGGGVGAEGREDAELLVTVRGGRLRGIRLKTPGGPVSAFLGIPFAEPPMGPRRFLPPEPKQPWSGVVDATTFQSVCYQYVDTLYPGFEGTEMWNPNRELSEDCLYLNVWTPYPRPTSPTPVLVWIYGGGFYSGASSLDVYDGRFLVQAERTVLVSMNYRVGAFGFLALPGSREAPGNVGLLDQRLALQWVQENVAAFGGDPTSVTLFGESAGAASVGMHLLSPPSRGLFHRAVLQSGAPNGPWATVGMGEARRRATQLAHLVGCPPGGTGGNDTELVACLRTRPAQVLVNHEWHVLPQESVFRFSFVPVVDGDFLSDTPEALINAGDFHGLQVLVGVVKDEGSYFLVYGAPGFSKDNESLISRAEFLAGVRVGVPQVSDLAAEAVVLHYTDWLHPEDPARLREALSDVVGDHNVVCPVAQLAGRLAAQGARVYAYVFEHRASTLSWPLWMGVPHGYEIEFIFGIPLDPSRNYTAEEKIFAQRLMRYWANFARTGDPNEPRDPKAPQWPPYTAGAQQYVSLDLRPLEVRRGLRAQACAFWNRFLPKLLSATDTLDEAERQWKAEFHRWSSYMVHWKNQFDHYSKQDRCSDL
Method in brief: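 Absorbance-based detection of thiocholine with DTNB served as the read-out. Recombinant human AChE was exposed to compound for 30 min at RT before a 10 min RT incubation with acetylthiocholine.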

[2] = target: Acetylcholinesterase (Homo sapiens) (UniProt P22303); assay: Acetylcholinesterase (AChE) small molecule antagonists: fluorescence cell-based qHTS assay (AID 1347398); conditions: SH-SY5Y cells; Potency: AChE activity; outcome: AChE activity; series mostly up to 115 µM; note: nearly all actives have a fitted effect of over 50% in size; note: potency is the fitted concentration of half-maximal effect
Method in brief: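 Fluorimetric cell-based assay: intact SH-SY5Y cells, 30 min compound preincubation at 37 C, acetylthiocholine substrate with thiol probe Thiolite Green, 40 min RT development, fluorescence 490/520 nm.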

[3] = target: Acetylcholinesterase (Homo sapiens) (UniProt P22303); assay: Acetylcholinesterase (AChE) small molecule antagonists: enzyme-based qHTS assay with human liver microsomes (AID 1347399); conditions: Potency: qHTS inhibition; outcome: qHTS inhibition; series mostly up to 115 µM; note: nearly all actives have a fitted effect of over 60% in size
Method in brief: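 Recombinant human AChE (50 mU/mL in the enzyme mix) and human liver microsomes (0.25 mg/mL final) were preincubated with compound and NADPH (0.25 mg/mL final) for 30 min at 37 C. Acetylthiocholine/DTNB was then added; thiocholine was read colorimetrically after 10 min at room temperature.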

| Structure (SMILES) | Potency [1] | Potency [2] | Potency [3] |
| --- | --- | --- | --- |
| Nc1ccnc(=O)[nH]1 | inactive | inactive | inactive |
| CC(O)COC(C)(C)C (stereo not given) | inactive | inactive | inactive |
| CCN1CCCC1CNC(=O)c1cc(S(N)(=O)=O)ccc1OC (stereo not given) | inactive | inactive | inactive |
| CCCCCCCCCCCCCCCCCCNC(=O)OC1CCN(C(=O)OC[C@H](COC(=O)N(Cc2cccc[n+]2CC)C(=O)c2ccccc2OC)OC)CC1 | 30.9 µM (active) | inactive | inactive |
| S=C([S-])NCCNC(=S)[S-].[Mn+2] | inactive | 39.9 µM (active) | inactive |
| OCCC1CCCCN1 (stereo not given) | inactive | inactive | inactive |
| Cc1oncc1C(=O)Nc1ccc(C(F)(F)F)cc1 | inactive | inactive | inactive |
| O=C(OCC(COC(=O)c1cccnc1)(COC(=O)c1cccnc1)COC(=O)c1cccnc1)c1cccnc1 | inactive | inactive | inactive |
| COC(=O)C1=C(C)NC(C)=C(C(=O)OCCN2CCN(C(c3ccccc3)c3ccccc3)CC2)C1c1cccc([N+](=O)[O-])c1 (stereo not given) | inactive | inactive | inactive |
| O=C1CCCN1C1CCCCC1 | inactive | inactive | inactive |
| Cc1[nH]c(=O)c(C#N)cc1-c1ccncc1 | inactive | inactive | inactive |
| Nc1ccc(Oc2ccc(N)c(N)c2)cc1 | inactive | inactive | inactive |
| CN[C@H]1CC[C@@H](c2ccc(Cl)c(Cl)c2)c2ccc(S(N)(=O)=O)cc21 | inactive | 35.6 µM (active) | inactive |
| CN(C)CCOCCN(C)CCO | inactive | inactive | inactive |
| C=C(C)C(=O)OCCCC | inactive | inactive | inactive |

Source: PubChem BioAssay (Tox21)
